# Counter-ions that a name gives are not always drawn. ± gives the standard deviation of the averaged measurements.
# What was measured:
# Experiment in all cases: growth (OD600 after 10 h); higher = more growth (less inhibition)
# [1] = test system: E. coli TESEC Alr+ wild-type control; conditions: compound 0.1 mM; raw OD600 reference: median of DMSO wells 0.241, cell-free background 0.041
# Protocol: (§1)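 TESEC Mtb Alr E. coli, or the Alr+ wild-type control, in 384-well plates with Prestwick library compounds at 0.1 mM and 1% DMSO, across arabinose induction levels of 1E3 to 1E7 nM. Growth is read as OD600 after 10 h at 37 °C in triplicate biological replicates.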
# E. coli TESEC Mtb Alr [2] = conditions: compound 0.1 mM
# Protocol: as §1
# E. coli TESEC Mtb Asd = conditions: compound 0.1 mM
# Protocol: (§2)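 TESEC E. coli strains in which the native enzyme is deleted and replaced by arabinose-inducible Mtb Asd, DapB, CysH or TrpD, each grown in its selective medium. Strains were screened against the Prestwick library at 0.1 mM and 1% DMSO in 384-well format at low and high arabinose induction. Growth is read as OD600 after 10 h in triplicate.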
# E. coli TESEC Mtb DapB = conditions: compound 0.1 mM
# Protocol: as §2
# E. coli TESEC Mtb Alr [3] = conditions: compound 0.1 mM; remark: listed apart in the source
# Protocol: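 TESEC Mtb Alr E. coli (ΔaraC ΔtolC ΔentC Δalr ΔdadX, arabinose-inducible Mtb Alr) or the Alr+ wild-type control strain, grown in defined M9-fructose medium without D-alanine in 96-well plates with Prestwick library compounds at 0.1 mM and 1% DMSO. Low Alr induction is 0.1 µM arabinose and high induction is 10 mM arabinose.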
# [4] = arabinose 1000 nM, raw OD600 reference: median of DMSO wells 0.294, cell-free background 0.041
# [5] = arabinose 10000 nM, raw OD600 reference: median of DMSO wells 0.264, cell-free background 0.041
# [6] = arabinose 100000 nM, raw OD600 reference: median of DMSO wells 0.201, cell-free background 0.041
# [7] = arabinose 1000000 nM, raw OD600 reference: median of DMSO wells 0.193, cell-free background 0.041
# [8] = arabinose 10000000 nM, raw OD600 reference: median of DMSO wells 0.146, cell-free background 0.041
# [9] = arabinose induction (level): High, raw OD600 reference: median of DMSO wells 0.331, cell-free background 0.041
# [10] = arabinose induction (level): Low, raw OD600 reference: median of DMSO wells 0.417, cell-free background 0.041
# [11] = arabinose induction (level): High, raw OD600 reference: median of DMSO wells […], cell-free background 0.041
# [12] = arabinose induction (level): Low, raw OD600 reference: median of DMSO wells 0.227, cell-free background 0.041
# [13] = arabinose 100 nM, raw OD600 reference: median of DMSO wells 0.413, cell-free background 0.052
# [14] = arabinose 10000000 nM, raw OD600 reference: median of DMSO wells […], cell-free background 0.052
SMILES,growth [1],growth (E. coli TESEC Mtb Alr [2]; [4]),growth (E. coli TESEC Mtb Alr [2]; [5]),growth (E. coli TESEC Mtb Alr [2]; [6]),growth (E. coli TESEC Mtb Alr [2]; [7]),growth (E. coli TESEC Mtb Alr [2]; [8]),growth (E. coli TESEC Mtb Asd; [9]),growth (E. coli TESEC Mtb Asd; [10]),growth (E. coli TESEC Mtb DapB; [11]),growth (E. coli TESEC Mtb DapB; [12]),growth (E. coli TESEC Mtb Alr [3]; [13]),growth (E. coli TESEC Mtb Alr [3]; [14])
CN1CCC[C@@H]1CCO[C@](C)(c1ccccc1)c1ccc(Cl)cc1 [Clemastine fumarate],0.0447 ± 0.00026,0.0419 ± 0.00017,0.0403 ± 0.0001,0.04353 ± 0.00025,0.04023 ± 0.00015,0.0439 ± 0.0004,0.0482 ± 0.0021,0.0504 ± 0.0026,0.0513 ± 0.00046,0.102 ± 0.085,0.421 ± 0.0052,0.0923 ± 0.02
CC(=O)CC(c1ccccc1)c1c(O)c2ccccc2oc1=O (stereo unspecified) [Warfarin],0.251 ± 0.012,0.273 ± 0.007,0.2271 ± 0.0011,0.139 ± 0.0062,0.15 ± 0.0059,0.126 ± 0.0063,0.351 ± 0.065,0.391 ± 0.072,0.2 ± 0.011,0.231 ± 0.021,0.39 ± 0.0054,0.342 ± 0.012
CC(CCc1ccccc1)NCC(O)c1ccc(O)c(C(N)=O)c1 (stereo unspecified) [Labetalol hydrochloride],0.191 ± 0.006,0.246 ± 0.015,0.24 ± 0.011,0.174 ± 0.011,0.1371 ± 0.0012,0.137 ± 0.0031,0.26 ± 0.015,0.407 ± 0.046,0.186 ± 0.0091,0.209 ± 0.017,0.413 ± 0.0048,0.321 ± 0.016
NC(=O)c1ncn([C@@H]2O[C@H](CO)[C@@H](O)[C@H]2O)n1 [Ribavirin],0.17 ± 0.02,0.0986 ± 0.0022,0.0798 ± 0.0011,0.117 ± 0.0028,0.0816 ± 0.0003,0.106 ± 0.0017,0.404 ± 0.036,0.426 ± 0.071,0.196 ± 0.021,0.203 ± 0.025,0.415 ± 0.046,0.24 ± 0.021
CCN(CC)CCCC(C)Nc1ccnc2cc(Cl)ccc12 (stereo unspecified) [Chloroquine diphosphate],0.236 ± 0.0047,0.338 ± 0.0096,0.2486 ± 0.0011,0.235 ± 0.025,0.176 ± 0.0044,0.163 ± 0.0047,0.253 ± 0.047,0.246 ± 0.029,0.201 ± 0.026,0.226 ± 0.047,0.412 ± 0.014,0.328 ± 0.02
CCOC(=O)[N-]c1c[n+](N2CCOCC2)no1 [Molsidomine],0.245 ± 0.0064,0.307 ± 0.0077,0.27 ± 0.0035,0.244 ± 0.048,0.182 ± 0.0019,0.166 ± 0.0027,0.305 ± 0.1,0.338 ± 0.084,0.207 ± 0.022,0.23 ± 0.02,0.408 ± 0.014,0.313 ± 0.022
Cc1cc(C)nc(NS(=O)(=O)c2ccc(N)cc2)n1 [Sulfamethazine sodium salt],0.242 ± 0.0082,0.293 ± 0.015,0.252 ± 0.013,0.215 ± 0.016,0.165 ± 0.0038,0.142 ± 0.0032,0.408 ± 0.021,0.449 ± 0.042,0.191 ± 0.0082,0.269 ± 0.022,0.413 ± 0.012,0.335 ± 0.0075
CC(=O)Nc1c(I)c(C(=O)N[C@H]2C(O)O[C@H](CO)[C@@H](O)[C@@H]2O)c(I)c(N(C)C(C)=O)c1I (stereo partly specified) [Metrizamide],0.246 ± 0.014,0.307 ± 0.014,0.273 ± 0.0038,0.238 ± 0.034,0.188 ± 0.0051,0.16 ± 0.0066,0.247 ± 0.017,0.352 ± 0.0067,0.218 ± 0.025,0.212 ± 0.013,0.403 ± 0.012,0.334 ± 0.011
